Laboratory results from PubChem BioAssay (Tox21).
Where “and” joins values, the source holds several entries; their conditions need not be identical. Identical values can stand only once. Records with an inconclusive call do not appear. A call without a number means that no potency is given here. A structure can be active in one record and inactive in another. Calls of active or inactive are those of the source. Calls come from the whole dose curve; as a rule, active = well fitted cell-killing curve with a large enough effect in the repeat runs; inconclusive = weak or mixed curves; inactive = flat fitted curve, though single readings scatter.

Test: qHTS RealTime-Glo MT Cell Viability Assay in HepG2 cells - 32 hour (AID 1224877); note: nearly all actives have a fitted effect of over 55% in size
Details: RealTime-Glo luminescence; series mostly up to 76.8 µM
Excerpt: U.S. Tox21 Program National Center for Advancing Translational Sciences [NCATS] NIH Chemical Genomics Center [NCGC] U.S. Environmental Protection Agency [EPA] National Institutes of Environmental Health Sciences [NIEHS] National Toxicology Program [NTP] U.S. Food and Drug Administration [FDA] Tox21 Assay Overview: Measure of cell viability is critical in the cell-base assay. Analysis of cell viability is necessary for the characterization of cell responses to cytotoxic drugs and environmental stress. A RealTime-Glo MT Cell Viability Assay to monitor cell viability in real time of continues cell culture during 40 hours of compound treatment was used to screen Tox21 10K library compounds in HepG2 cells. The RealTime-Glo MT Cell Viability Assay is a nonlytic, homogeneous, bioluminescent method to measure cell viability in real time using a simple, plate-based method. The assay involves adding NanoLuc luciferase and a cell-permeant prosubstrate to cells in culture. Viable cells reduce the proprietary prosubstrate to generate a substrate for NanoLuc luciferase. This substrate diffuses from cells into the surrounding culture medium, where it is rapidly used by the NanoLuc Enzyme to produce a luminescent signal. The signal correlates with the number of viable cells, making the assay well suited for cytotoxicity studies.
Tox21 Assay Protocol Summary: The mixture of HepG2 cell suspension and reagents were dispensed at 600cells/6 ul/well in 1536-well tissue culture treated black solid bottom plates using a Multidrop dispenser. After the assay plates were incubated at a 37 C/5% CO2 incubator for 5 hours, 23 nL of compounds dissolved in DMSO, positive and negative controls was transferred to the assay plate by a pintool work station. The plates were incubated at 37 C for 40 hours. The luminescence intensity were measured at 0h, 8h, 16h, 24h, 32h and 40h time points using ViewLux plate reader during compound treatment.
Potency is the fitted concentration of half-maximal effect.

Row | Compound | Potency
1 | Nc1nc2ccccc2[nH]1 | inactive
2 | COC(=O)/C=C/c1ccccc1 | inactive
3 | C=CC(=O)OCCCCCCCC | inactive
4 | Cc1cc(OCCOCC[N+](C)(C)Cc2ccccc2)ccc1C(C)(C)CC(C)(C)C | 13.7 µM (active) and 9.52 µM (active)
5 | O=C(O)c1cn(-c2ccc(F)cc2)c2cc(N3CCNCC3)c(F)cc2c1=O | inactive
6 | Nc1nc(=S)c2[nH]cnc2[nH]1 | inactive
7 | Nc1cc(Cl)c(-c2cc(Cl)c(N)cc2Cl)cc1Cl | inactive
8 | CCCCC/C=C/CC1CC(=O)OC1=O (stereo not given) | inactive
9 | Cc1c(O)cccc1C(=O)N[C@@H](CSc1ccccc1)[C@H](O)CN1C[C@H]2CCCC[C@H]2C[C@H]1C(=O)NC(C)(C)C | inactive
10 | CC[C@]1(O)C[C@@H]2CN(CCc3c([nH]c4ccccc34)[C@@](C(=O)OC)(c3cc4c(cc3OC)N(C)[C@H]3[C@@](O)(C(=O)OC)[C@H](OC(C)=O)[C@]5(CC)C=CCN6CC[C@]43[C@@H]65)C2)C1 | inactive
11 | OCCN1CCNCC1 | inactive
12 | CC(C)(c1ccccc1)c1ccc(Nc2ccc(C(C)(C)c3ccccc3)cc2)cc1 | inactive
13 | CCN(CC)C(=S)SSC(=S)N(CC)CC | 89.1 nM (active)
14 | CCc1cc(C(C)(C)C)c(O)c(C(C)(C)C)c1 | inactive
15 | COc1ccc(Cc2cnc(N)nc2N)cc1OC | inactive
16 | Cc1cccc2n[nH]nc12 | inactive
17 | Cc1cc(C(C)(C)C)c(O)c(C(C)(C)C)c1 | inactive
18 | CCN(CC)CCOc1ccc(/C(=C(\Cl)c2ccccc2)c2ccccc2)cc1 | 19.9 µM (active) and 23.9 µM (active)
19 | O=S(=O)(O)c1ccc2nc(-c3ccccc3)[nH]c2c1 | inactive
20 | CCCCCCCCCCCCCC[P+](CCCC)(CCCC)CCCC | 21.8 µM (active) and 12.3 µM (active)

Row | Compound | Potency
21 | O=C(OCc1ccccc1)c1ccc(O)cc1 | inactive
22 | O=C1NCC2(CCN(CCc3ccccc3)CC2)O1 | inactive
23 | O=C(O)c1cccc(C(=O)O)c1 | inactive
24 | CN1C(=O)c2ccc([N+](=O)[O-])cc2C1=O | inactive
25 | CCOC(=O)C(C)C(C)=O (stereo not given) | inactive
26 | CCCCC(CC)COC(=O)CC(C(=O)OCC(CC)CCCC)S(=O)(=O)O (stereo not given) | inactive
27 | NC(=Nc1ccccc1)Nc1ccccc1 | inactive
28 | CCCCCCCCCCCCc1ccccc1O | inactive and 43.6 µM (active)
29 | O=C(Cl)c1cccc(C(=O)Cl)c1 | inactive
30 | CC(=O)C1=C(C)[C@@H]2C[C@@]3(C1)[C@H](C)CC[C@H]3C2(C)C | inactive
31 | Nc1cc(S(=O)(=O)O)cc2cc(S(=O)(=O)O)cc(O)c12 | inactive
32 | C=CS(=O)(=O)O | inactive
33 | c1ccc2c(c1)CCCC2C1=NCCN1 (stereo not given) | inactive
34 | Nc1ccc(O)cc1 | inactive
35 | CC(=O)N[C@@H](CS)C(=O)O | inactive
36 | C=C(C)C(=O)O | inactive
37 | CC(C)(C)c1ccccc1 | inactive
38 | CCCCCCCCCCCC[N+](C)(C)C | 48.9 µM (active) and 49 µM (active)
39 | O=C1Nc2ccccc2C1(c1ccc(O)cc1)c1ccc(O)cc1 | inactive
40 | COc1cc(C(=S)N2CCOCC2)ccc1O | inactive
